# Results: article PMC5700166
# Positions count from the first letter of the chain named.
# Tests used:
# Assay in all cases: protein-binding microarray (PBM); PBM: ~300 nM protein, 6 mM HEPES pH 7.8, 80 mM KCl, 0.5 mM EDTA, 0.5 mM EGTA, 6% glycerol, 35 ng/ul poly-dIdC, 1% milk, 1 h, room temperature; Ap Aiptasia and Nv Nematostella (sea anemones) / Co Capsaspora / Aq Amphimedon (sponge) / Dm Drosophila / Hu human; RHD is the Rel homology domain; high values mean tight binding
# Settings in all cases: dsDNA, one strand shown
# [1] = molecular target: T1, GST-Dm-Relish (Drosophila melanogaster, UniProt Q94527 99-473)
# T1 sequence: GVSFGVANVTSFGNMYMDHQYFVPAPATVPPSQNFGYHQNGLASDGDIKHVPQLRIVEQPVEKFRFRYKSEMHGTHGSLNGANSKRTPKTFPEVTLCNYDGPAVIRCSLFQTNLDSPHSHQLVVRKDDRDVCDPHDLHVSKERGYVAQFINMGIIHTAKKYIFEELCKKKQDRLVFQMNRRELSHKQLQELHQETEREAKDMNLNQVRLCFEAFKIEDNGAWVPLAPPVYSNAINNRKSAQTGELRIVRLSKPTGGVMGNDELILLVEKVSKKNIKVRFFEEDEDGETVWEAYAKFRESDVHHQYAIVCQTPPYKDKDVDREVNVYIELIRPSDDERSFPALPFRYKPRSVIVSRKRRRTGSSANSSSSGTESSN
# [2] = molecular target: GST-Hu-p50 (Homo sapiens, UniProt P19838 7-356)
# GST-Hu-p50, sequence (P19838 7-356): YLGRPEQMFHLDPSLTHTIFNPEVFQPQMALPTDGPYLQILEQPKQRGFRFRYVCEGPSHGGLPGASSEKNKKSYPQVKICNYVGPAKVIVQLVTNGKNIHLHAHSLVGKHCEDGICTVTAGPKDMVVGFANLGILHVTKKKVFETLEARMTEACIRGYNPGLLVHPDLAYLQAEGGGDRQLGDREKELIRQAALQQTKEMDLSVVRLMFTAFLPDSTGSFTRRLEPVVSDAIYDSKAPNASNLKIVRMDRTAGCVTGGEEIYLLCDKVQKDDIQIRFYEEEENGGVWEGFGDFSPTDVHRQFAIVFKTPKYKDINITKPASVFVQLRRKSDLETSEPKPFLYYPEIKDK
# [3] = molecular target: T2, GST-Nv-NF-kB (Cys allele) (Nematostella vectensis, UniProt E5G601 2-411)
# T2 sequence: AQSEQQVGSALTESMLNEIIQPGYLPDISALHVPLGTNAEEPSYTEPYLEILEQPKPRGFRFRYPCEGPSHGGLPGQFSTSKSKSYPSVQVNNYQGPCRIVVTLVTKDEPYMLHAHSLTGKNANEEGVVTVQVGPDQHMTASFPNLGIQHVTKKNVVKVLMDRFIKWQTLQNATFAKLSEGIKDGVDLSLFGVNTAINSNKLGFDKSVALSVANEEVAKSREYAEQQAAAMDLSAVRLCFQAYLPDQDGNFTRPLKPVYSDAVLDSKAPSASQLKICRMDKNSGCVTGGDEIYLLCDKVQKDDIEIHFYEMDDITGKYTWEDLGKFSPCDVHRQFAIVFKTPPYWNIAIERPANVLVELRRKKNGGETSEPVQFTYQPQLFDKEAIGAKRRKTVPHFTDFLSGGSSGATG
# [4] = molecular target: T3, GST-Nv-NF-kB (Ser allele) (Nematostella vectensis, UniProt A7UNT2 2-411)
# T3 sequence: T2 sequence with Q21R, C66S, S207N, E215Q, V217A, E225K, A268E, D399E
# [5] = molecular target: T4, GST-Aq-NF-kB (Amphimedon queenslandica, UniProt A9Y5G7 2-389)
# T4 sequence: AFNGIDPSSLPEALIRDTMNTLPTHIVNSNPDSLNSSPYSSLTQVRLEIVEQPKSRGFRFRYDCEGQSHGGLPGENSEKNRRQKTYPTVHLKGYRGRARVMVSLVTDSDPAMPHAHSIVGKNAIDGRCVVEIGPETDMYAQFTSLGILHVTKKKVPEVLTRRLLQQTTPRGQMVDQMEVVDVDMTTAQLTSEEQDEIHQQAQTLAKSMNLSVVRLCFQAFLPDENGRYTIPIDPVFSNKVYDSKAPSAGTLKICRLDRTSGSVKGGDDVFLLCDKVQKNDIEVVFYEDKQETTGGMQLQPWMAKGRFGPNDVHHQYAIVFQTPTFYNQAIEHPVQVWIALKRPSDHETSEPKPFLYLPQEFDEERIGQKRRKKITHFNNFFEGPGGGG
# [6] = molecular target: T5, GST-Ap-NF-kB RHD (Exaiptasia pallida (Aiptasia), UniProt A0A913YAJ5 2-422)
# T5 sequence: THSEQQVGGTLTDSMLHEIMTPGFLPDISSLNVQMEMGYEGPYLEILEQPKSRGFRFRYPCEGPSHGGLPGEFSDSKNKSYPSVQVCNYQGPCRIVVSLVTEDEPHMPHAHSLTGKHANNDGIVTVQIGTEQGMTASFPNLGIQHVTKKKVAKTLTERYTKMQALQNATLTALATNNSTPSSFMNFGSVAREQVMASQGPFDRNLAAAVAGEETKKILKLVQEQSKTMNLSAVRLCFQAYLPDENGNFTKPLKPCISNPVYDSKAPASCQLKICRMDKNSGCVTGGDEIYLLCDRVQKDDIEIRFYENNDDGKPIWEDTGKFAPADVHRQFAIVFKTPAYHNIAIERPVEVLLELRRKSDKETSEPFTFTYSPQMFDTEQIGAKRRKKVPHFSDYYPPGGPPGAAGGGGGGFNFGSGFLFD
# [7] = molecular target: T6, GST-Co-NF-kB (Capsaspora owczarzaki, UniProt F1ARL5 200-546)
# T6 sequence: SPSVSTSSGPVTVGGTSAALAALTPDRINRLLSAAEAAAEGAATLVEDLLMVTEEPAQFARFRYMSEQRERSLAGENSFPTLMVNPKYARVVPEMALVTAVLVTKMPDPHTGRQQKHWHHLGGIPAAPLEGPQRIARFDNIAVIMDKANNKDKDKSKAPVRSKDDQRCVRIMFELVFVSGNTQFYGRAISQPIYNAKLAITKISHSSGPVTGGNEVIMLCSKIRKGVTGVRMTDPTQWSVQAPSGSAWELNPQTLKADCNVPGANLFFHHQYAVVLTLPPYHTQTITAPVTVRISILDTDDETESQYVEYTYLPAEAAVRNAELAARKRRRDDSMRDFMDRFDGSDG
sequence,measurement,setting,value
CCGATTAACATCATTTCTTACGGTGATGTTAATCGGGTCTTGATTCGCTTGACGCTGCTG,binding signal,[1],1.25 z-score
same,binding signal,[2],1.44 z-score
CCGATTAACATCACTCTTCTCGGTGATGTTAATCGGGTCTTGATTCGCTTGACGCTGCTG,binding signal,[3],1.05 z-score
same,binding signal,[4],1.37 z-score
same,binding signal,[1],1.33 z-score
same,binding signal,[2],1.72 z-score
CCGATTAACATCAGGAATTCCGATGATGTTAATCGGGTCTTGATTCGCTTGACGCTGCTG,binding signal,[1],2.4 z-score
same,binding signal,[5],1.28 z-score
CCGATTAACATCAGGGCCAAAAATGATGTTAATCGGGTCTTGATTCGCTTGACGCTGCTG,binding signal,[2],1.38 z-score
CCGATTAACATCACGTGTGTAGGTGATGTTAATCGGGTCTTGATTCGCTTGACGCTGCTG,binding signal,[4],1.58 z-score
same,binding signal,[2],1.87 z-score
CCGATTAACATCACGGAAATTCCTGATGTTAATCGGGTCTTGATTCGCTTGACGCTGCTG,binding signal,[1],1.83 z-score
same,binding signal,[5],4.88 z-score
CCGATTAACATCAGGAAGGGCGGTGATGTTAATCGGGTCTTGATTCGCTTGACGCTGCTG,binding signal,[6],1.05 z-score
same,binding signal,[7],1.08 z-score
same,binding signal,[2],1.07 z-score
CCGATTAACATCAATCAGCGGGGTGATGTTAATCGGGTCTTGATTCGCTTGACGCTGCTG,binding signal,[6],1.21 z-score
same,binding signal,[7],2.43 z-score
CCGATTAACATCAACGTGATTTGTGATGTTAATCGGGTCTTGATTCGCTTGACGCTGCTG,binding signal,[7],1.11 z-score
CCGATTAACATCATGGGGTGTGCTGATGTTAATCGGGTCTTGATTCGCTTGACGCTGCTG,binding signal,[6],1.12 z-score
same,binding signal,[7],1.28 z-score
CCGATTAACATCACTAGGTAGTCTGATGTTAATCGGGTCTTGATTCGCTTGACGCTGCTG,binding signal,[4],1.04 z-score
CCGATTAACATCACCCCCCCCCCTGATGTTAATCGGGTCTTGATTCGCTTGACGCTGCTG,binding signal,[6],5.35 z-score
same,binding signal,[7],7.37 z-score
same,binding signal,[1],4.97 z-score
CCGATTAACATCATGTCGGGTGATGATGTTAATCGGGTCTTGATTCGCTTGACGCTGCTG,binding signal,[7],1.26 z-score
CCGATTAACATCAGGGTATAACGTGATGTTAATCGGGTCTTGATTCGCTTGACGCTGCTG,binding signal,[7],1.1 z-score
CCGATTAACATCAATTAGGTGGGTGATGTTAATCGGGTCTTGATTCGCTTGACGCTGCTG,binding signal,[6],1.19 z-score
same,binding signal,[7],1.13 z-score
CCGATTAACATCAGTACCTCGTATGATGTTAATCGGGTCTTGATTCGCTTGACGCTGCTG,binding signal,[4],1.04 z-score
CCGATTAACATCACTACCCCGGATGATGTTAATCGGGTCTTGATTCGCTTGACGCTGCTG,binding signal,[6],1.88 z-score
same,binding signal,[7],3.19 z-score
CCGATTAACATCACGTGGGGCGTTGATGTTAATCGGGTCTTGATTCGCTTGACGCTGCTG,binding signal,[3],1.36 z-score
CCGATTAACATCATCCCTTGTCATGATGTTAATCGGGTCTTGATTCGCTTGACGCTGCTG,binding signal,[6],1.2 z-score
CCGATTAACATCAACCCCCCCCCTGATGTTAATCGGGTCTTGATTCGCTTGACGCTGCTG,binding signal,[6],5.71 z-score
same,binding signal,[4],4.2 z-score
same,binding signal,[7],5.49 z-score
same,binding signal,[1],5.26 z-score
CCGATTAACATCAATTTGGGAAATGATGTTAATCGGGTCTTGATTCGCTTGACGCTGCTG,binding signal,[3],2.58 z-score
same,binding signal,[7],1.92 z-score
CCGATTAACATCAGGGAGCCGTATGATGTTAATCGGGTCTTGATTCGCTTGACGCTGCTG,binding signal,[6],1.18 z-score
CCGATTAACATCACCTTCTTTACTGATGTTAATCGGGTCTTGATTCGCTTGACGCTGCTG,binding signal,[7],1.57 z-score
CCGATTAACATCACTGGGAGGGCTGATGTTAATCGGGTCTTGATTCGCTTGACGCTGCTG,binding signal,[6],1.08 z-score
same,binding signal,[7],1.47 z-score
CCGATTAACATCAGCTTGGGAAATGATGTTAATCGGGTCTTGATTCGCTTGACGCTGCTG,binding signal,[3],1.84 z-score
same,binding signal,[7],2.33 z-score
CCGATTAACATCAAGAGAGAAAGTGATGTTAATCGGGTCTTGATTCGCTTGACGCTGCTG,binding signal,[7],1.16 z-score
CCGATTAACATCAGATAGGTACTTGATGTTAATCGGGTCTTGATTCGCTTGACGCTGCTG,binding signal,[4],2.46 z-score
CCGATTAACATCAAGGGGGGGGGTGATGTTAATCGGGTCTTGATTCGCTTGACGCTGCTG,binding signal,[6],5.14 z-score
same,binding signal,[7],7.25 z-score
same,binding signal,[1],5.34 z-score
CCGATTAACATCACCCCATCTCGTGATGTTAATCGGGTCTTGATTCGCTTGACGCTGCTG,binding signal,[6],1.2 z-score
same,binding signal,[7],2.11 z-score
same,binding signal,[1],1.42 z-score
CCGATTAACATCACCCCGAACGCTGATGTTAATCGGGTCTTGATTCGCTTGACGCTGCTG,binding signal,[6],1.59 z-score
same,binding signal,[7],2.02 z-score
CCGATTAACATCAGTGGTACTTGTGATGTTAATCGGGTCTTGATTCGCTTGACGCTGCTG,binding signal,[4],1.44 z-score
same,binding signal,[1],1.25 z-score
CCGATTAACATCACCCCCCCCCATGATGTTAATCGGGTCTTGATTCGCTTGACGCTGCTG,binding signal,[6],4.92 z-score
same,binding signal,[4],3.7 z-score
same,binding signal,[7],7.08 z-score
same,binding signal,[1],5.37 z-score
CCGATTAACATCACCCGCGCTCATGATGTTAATCGGGTCTTGATTCGCTTGACGCTGCTG,binding signal,[6],1.32 z-score
same,binding signal,[1],1.06 z-score
CCGATTAACATCAACCCCAGCTCTGATGTTAATCGGGTCTTGATTCGCTTGACGCTGCTG,binding signal,[6],1.01 z-score
same,binding signal,[3],1.21 z-score
same,binding signal,[7],1.8 z-score
same,binding signal,[1],1.14 z-score
CCGATTAACATCAAAGAGGAGTCTGATGTTAATCGGGTCTTGATTCGCTTGACGCTGCTG,binding signal,[3],1.23 z-score
CCGATTAACATCAAGAACCTTCTTGATGTTAATCGGGTCTTGATTCGCTTGACGCTGCTG,binding signal,[3],1.02 z-score
CCGATTAACATCAGGTAATATATTGATGTTAATCGGGTCTTGATTCGCTTGACGCTGCTG,binding signal,[4],2.14 z-score
CCGATTAACATCAAGGGGGGGGATGATGTTAATCGGGTCTTGATTCGCTTGACGCTGCTG,binding signal,[6],7.71 z-score
same,binding signal,[7],7.64 z-score
same,binding signal,[1],5.31 z-score
CCGATTAACATCACACCCGCAACTGATGTTAATCGGGTCTTGATTCGCTTGACGCTGCTG,binding signal,[7],1.54 z-score
CCGATTAACATCACCCGGCGCAGTGATGTTAATCGGGTCTTGATTCGCTTGACGCTGCTG,binding signal,[6],1.17 z-score
same,binding signal,[7],2.3 z-score
CCGATTAACATCAGCATTCCCAATGATGTTAATCGGGTCTTGATTCGCTTGACGCTGCTG,binding signal,[3],1.29 z-score
same,binding signal,[7],1.08 z-score
CCGATTAACATCACACTGTTCAGTGATGTTAATCGGGTCTTGATTCGCTTGACGCTGCTG,binding signal,[4],1.06 z-score
CCGATTAACATCACTAGGCGGGATGATGTTAATCGGGTCTTGATTCGCTTGACGCTGCTG,binding signal,[6],1.56 z-score
same,binding signal,[7],1.92 z-score
CCGATTAACATCAGGAAATGGGATGATGTTAATCGGGTCTTGATTCGCTTGACGCTGCTG,binding signal,[6],1.33 z-score
CCGATTAACATCAATAGTACCGATGATGTTAATCGGGTCTTGATTCGCTTGACGCTGCTG,binding signal,[6],1.43 z-score
same,binding signal,[3],1.03 z-score
same,binding signal,[4],3 z-score
CCGATTAACATCAAGGGGGGATATGATGTTAATCGGGTCTTGATTCGCTTGACGCTGCTG,binding signal,[6],5.79 z-score
same,binding signal,[3],4.88 z-score
same,binding signal,[7],6.15 z-score
same,binding signal,[1],4.29 z-score
